Among the data in PubChem BioAssay AID624256 (NMMLSC, 2012) are GFP+ MAC1+ double positive, normalized GFP-positive differentiation and outcome values, retold here.

The campaign covered roughly 360,000 compounds. About 3,700 (1%) were called active. About 2% were inconclusive and are not listed. The sample holds actives, similar compounds and a random draw of the others, so the mix is not that of the screen.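 How the source made its calls: active means normalized GFP-positive differentiation at or above the plate's own cutoff, the solvent-only control mean plus 3 SD; inconclusive means no clear call, values can overlap the other calls; inactive means the rest.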

The assay is described as follows: HoxA9-arrested leukemia cell differentiation promoters – flow cytometry, MLPCN library, primary screen (AID 624256).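 On GFP+ MAC1+ double positive: cells exposed to compound for four days before flow analysis.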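 On normalized GFP-positive differentiation: cells exposed to compound for four days before flow analysis; 0% = DMSO wells and 100% = fulvestrant positive control at 5 µM.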 The note with it: ER-HoxA9 myeloid progenitors, lysozyme-GFP differentiation, at 10 µM; GFP+ MAC1+ double positive: measured here: differentiation confirmed by MAC1 staining, stronger effect = higher value; normalized GFP-positive differentiation: stronger effect = higher value. A general note: A flow cytometer gives signals particle by particle.
In the case of `CN1CCN(CCC(=O)N/N=C/C=C2\N(C)c3ccccc3C2(C)C)CC1`, the GFP+ MAC1+ double positive is 2.2% and the normalized GFP-positive differentiation is 224% (active).
Take `Cc1ccc(C(=O)OCC(=O)N2CCCCCC2)cc1S(=O)(=O)N1CCOCC1`: the GFP+ MAC1+ double positive was determined as 0.9% and the result was inactive.
The corresponding values for `N#CCC(=O)NC(=O)NCC1CC1` are 1.2% and “inactive”.
For `CC1=C(C(N)=O)C(c2ccc(F)cc2)n2nc(CCCO)nc2N1` (stereo unspecified), the GFP+ MAC1+ double positive was 1% and the compound was called inactive.
The corresponding values for `Cc1ccc(COc2ccc(/C=N/NC(=O)CN3CCCCC3)cc2)cc1` are 0.2% and “inactive”.
On to `CCc1ccc(CN(C)C(=O)CCc2nnc(-c3ccc(-c4ccccc4)cc3)o2)nc1`, for which the GFP+ MAC1+ double positive turned out to be 0.1% and the call was inactive.
`CC(C)c1nc2ccc(C(=O)O)cc2[nH]1`: the GFP+ MAC1+ double positive was 15% and the normalized GFP-positive differentiation was 15.9% (active).
On to `N#C/C(=C\C1=C(N2CCOCC2)C(=C\c2ccccc2)/CC1)C(=O)Nc1ccccc1F`, for which the GFP+ MAC1+ double positive was determined as 11.3% and the normalized GFP-positive differentiation is 127% (active).
`CCCCCCN1CCN(C2CN(Cc3cn(CCCCCC)nn3)S(=O)(=O)C2)CC1` (stereo unspecified): the GFP+ MAC1+ double positive is 0.5% and the call was inactive.
The corresponding values for `CCC(=O)c1ccc(OCC(=O)OCC(=O)NC2CCCCCC2)cc1` are 1.4% and “inactive”.
The corresponding values for `CCCCOCCCNC(=O)C[C@@H]1C[C@@]2(C(=O)OCC)CCCC=C2N(CCC2=CCCCC2)C1=O` are 1.7% and “inactive”.
For `O=C1NC(O)CCN1C1CC(O)C(CO)O1` (stereo unspecified), the GFP+ MAC1+ double positive was 1.3% and the compound was called inactive.
The corresponding values for `CCOC(=O)/C=C/C(=O)OCC(=O)NC(c1ccccc1)c1ccccc1` are 0.4% and “inactive”.
`CCOc1ccc(Cn2nnc(C(=O)Nc3ccc(OC)cc3OC)c2N)cc1`: the GFP+ MAC1+ double positive was 12.5% and the normalized GFP-positive differentiation is 38% (active).
`COc1ccc2nc(N3CCN(C(=O)c4ccc([N+](=O)[O-])o4)CC3)sc2c1`: the GFP+ MAC1+ double positive came to 7.3% and the normalized GFP-positive differentiation is 33.6% (active).
Take `CC(=O)Nc1cc(-c2cccc(CO)c2)cn2c(-c3cccc(C(F)(F)F)c3)cnc12`: the GFP+ MAC1+ double positive was determined as 0.8% and the compound was called inactive.
As for `O=C(Nn1c(-c2ccc(Cl)cc2)nc2ccccc2c1=O)c1cccnc1Cl`, the GFP+ MAC1+ double positive came out at 2.1% and the normalized GFP-positive differentiation was 151% (active).
Regarding `CCCCCNC(=O)C(c1ccc(OC)cc1)n1c(=O)c(-c2ccccc2)nc2ccccc21` (stereo unspecified), the GFP+ MAC1+ double positive was 2.6% and the compound was called inactive.
The corresponding values for `O=S1(=O)C[C@@H](N2CCN(CCO)CC2)[C@H](COCc2ccccc2)N1` are 0.9% and “inactive”.
As for `CCC(c1nnnn1-c1ccc2c(c1)OCCO2)N1CCN(c2ccc(C(F)(F)F)cn2)CC1` (stereo unspecified), the GFP+ MAC1+ double positive was 0.4% and the result was inactive.
The corresponding values for `Nc1nc(NCC2CCCO2)nc(Nc2ccccc2F)c1[N+](=O)[O-]` (stereo unspecified) are 0.2% and “inactive”.
For the compound `Nc1ccc(C(=O)N2CCN(S(=O)(=O)c3ccc(Cl)cc3)CC2)cc1[N+](=O)[O-]`, the GFP+ MAC1+ double positive worked out at 0.1% and the compound was called inactive.
The corresponding values for `O=C(NCCN1CCOCC1)c1ccccc1N1C(=O)[C@@H]2Cc3c([nH]c4ccccc34)C(c3cccc(Cl)c3)N2C1=O` (stereo partly specified) are 2.3% and “inactive”.
As for `CC1(C(=O)NS(=O)(=O)c2ccc(C#N)cc2)CCN1C(=O)CC1CCCC1` (stereo unspecified), the GFP+ MAC1+ double positive came out at 0.6% and the result was inactive.
For `O=C(c1ccccc1)N1CCC(CC2CC(c3ccc(Cl)cc3)=NO2)(C(=O)NCC2CCCCC2)CC1` (stereo unspecified), the GFP+ MAC1+ double positive came to 1.5% and the outcome was inactive.
The corresponding values for `CCCc1nc(NCc2ccc3c(c2)OCO3)c2nnn(Cc3ccccc3Cl)c2n1` are 0.8% and “inactive”.
The corresponding values for `COc1ccccc1C(=O)N/C(=C/c1ccco1)C(=O)Nc1ccc(C(=O)O)cc1` are 1.5% and “inactive”.
The corresponding values for `CC1=C(C(=O)N2CCOCC2)CC(CC(=O)NCc2cccs2)C(=O)N1CCCN1CCCC1=O` (stereo unspecified) are 1.4% and “inactive”.
For `COc1ccc(C(C(=O)NCc2ccccc2)n2c(=O)c(-c3ccccc3)nc3ccccc32)cc1` (stereo unspecified), the GFP+ MAC1+ double positive was determined as 5.2% and the compound was classed as inactive.
In the case of `CNc1nc(=O)n(C2CCCO2)cc1C` (stereo unspecified), the GFP+ MAC1+ double positive was 23.7% and the normalized GFP-positive differentiation is 172% (active).
Turning to `Cc1ccc(-c2ccnc3[nH]n(-c4ccccc4)c(=O)c23)cc1`, the GFP+ MAC1+ double positive came out at 0.4% and the normalized GFP-positive differentiation was 17.5% (active).
On to `Cc1nn(C)cc1N1C(=O)c2cccc3c(N)ccc(c23)C1=O`, for which the GFP+ MAC1+ double positive was 4.9% and the normalized GFP-positive differentiation was 289% (active).
As to `N#C/C(=C\c1ccc(N2CCOCC2)o1)C(=O)N1CCOCC1`, the GFP+ MAC1+ double positive was 0.4% and the result was inactive.
The corresponding values for `CCN(Cc1cc2cc(C)ccc2[nH]c1=O)S(=O)(=O)c1ccccc1` are 0.4% and “inactive”.
The corresponding values for `CNC[C@H]1OCc2cnnn2CCCC(=O)N([C@H](C)CO)C[C@@H]1C` are 0.8% and “inactive”.
With `CCOc1ccc(CCNC(=O)Nc2ccccc2)cc1OCC`, the GFP+ MAC1+ double positive was 0.6% and the compound was called inactive.
Take `CC1(C)OC(=O)C2=C(C[C@@H](C3CC3)O[C@H]2c2ccc(Cl)cc2)O1`: the GFP+ MAC1+ double positive was 1.4% and the outcome was inactive.
The corresponding values for `CN(C)C(=O)c1cccc(-c2cnc3c(NC=O)cc(-c4ccc(F)cc4)cn23)c1` are 1.2% and “inactive”.
The corresponding values for `CC1(C(=O)NCc2ccccc2)CN(S(C)(=O)=O)CC(=O)N1CC(F)(F)F` (stereo unspecified) are 1.4% and “inactive”.
The corresponding values for `COC(=O)C(C)NC(=O)COc1ccc2ccccc2c1` (stereo unspecified) are 1.3% and “inactive”.
Consider `CCOC(=O)C1=CCC(c2ccc(F)cc2)N(S(=O)(=O)c2ccc(C)cc2)C1` (stereo unspecified), for which the GFP+ MAC1+ double positive was 0.9% and the result was inactive.
With `CC(C)c1ccc(-c2noc(C3CCCN(S(C)(=O)=O)C3)n2)cc1` (stereo unspecified), the GFP+ MAC1+ double positive turned out to be 2.8% and the call was inactive.
As to `O=C(Nc1cccc(Cc2ccccc2)c1)Nc1ccc2nc([C@@H]3O[C@H](CO)[C@@H](O)[C@H](O)[C@H]3O)[nH]c2c1`, the GFP+ MAC1+ double positive is 2.9% and the compound was classed as inactive.
